Hits are enriched below; roughly 10% of the tested compounds scored in any of these assays.
VDR inhibitor = blocks the human vitamin D receptor; Potency, µM, usual class: inhibitors; 400,000 tested, 0.93% active; AID 504847; VDR-SRC2-3 peptide fluorescence polarization, 2 h; P11473
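Compounds are added to VDR with labelled SRC2-3 coactivator peptide and held 2 h at room temperature. Inhibition of the VDR–peptide interaction is then read as a change in fluorescence polarization.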
PLK1 PBD block = inhibitors of human PLK1 polo-box domain binding | Plk1 PBD binding of FITC phosphopeptide, fluorescence polarization | Potency, µM, hits mostly inhibitors | 360,000 tested, 2.8% active | AID 720504; also: series mostly up to about 57 µM; nearly all actives have a fitted effect of over 65% in size
Target sequence (P53350 whole entry, looked up, the tested form may be a part): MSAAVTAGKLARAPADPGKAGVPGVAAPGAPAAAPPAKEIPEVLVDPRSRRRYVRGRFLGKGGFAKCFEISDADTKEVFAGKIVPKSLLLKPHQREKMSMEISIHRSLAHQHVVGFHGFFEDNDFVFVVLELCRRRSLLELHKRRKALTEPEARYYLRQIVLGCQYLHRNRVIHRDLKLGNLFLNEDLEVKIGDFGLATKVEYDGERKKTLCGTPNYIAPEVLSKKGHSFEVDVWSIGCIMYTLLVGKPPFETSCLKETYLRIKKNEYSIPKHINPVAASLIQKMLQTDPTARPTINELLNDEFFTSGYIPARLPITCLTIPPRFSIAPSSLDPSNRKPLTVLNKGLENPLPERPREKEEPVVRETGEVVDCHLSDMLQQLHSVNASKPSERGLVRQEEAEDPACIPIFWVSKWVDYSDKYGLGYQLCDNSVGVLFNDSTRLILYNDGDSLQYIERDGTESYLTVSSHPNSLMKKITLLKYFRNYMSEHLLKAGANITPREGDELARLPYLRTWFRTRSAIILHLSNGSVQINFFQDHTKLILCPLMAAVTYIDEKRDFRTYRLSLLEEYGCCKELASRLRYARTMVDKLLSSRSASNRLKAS
Mm-Cpn inhibitor = M. maripaludis TRiC chaperonin inhibition | purified Mm-Cpn ATPase, ADP Transcreener TR-FRET | 330,000 tested, 0.031% active | AID 504842 | Potency, µM (top dose mostly 76.9 µM), usual class: inhibitors; also: nearly all actives have a fitted effect of over 80% in size
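Eu-cryptate anti-ADP/ADP-d2 competition gives a ratio inversely related to ADP. Enzyme at 25 nM was pre-exposed to compound for 10 min, then given 10 uM ATP for 30 min, 37°C throughout.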
CCT chaperon mod = cytosolic chaperonin activity modulation | purified chaperonin ATPase assay, HTRF ADP detection, 30 min | 360,000 tested, 0.3% active | activity change, % (no concentration beside the values), hits read low; in the data active = activity change below about -30%
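We incubate TRiC, 40 or 20 nM final, with library compounds at 76 uM and 10 uM ATP for 30 min at 37 °C. ADP formed is detected with Transcreener HTRF reagents after 30 min at room temperature.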
Sfp PPTase inh = inhibitors of Bacillus subtilis Sfp phosphopantetheinyl transferase. AID 1490. Potency, µM, hits mostly inhibitors. Biochemical Sfp PPTase activity, qHTS. 310,000 tested, 3.5% active;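 also: the enzyme is Sfp with the accession as filed and its product quenches rhodamine fluorescence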
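Sfp 15 nM + cpd, 15 min RT; start w/ rhodamine-CoA 5 uM, BHQ-2-YbbR 12.5 uM (final); 50 mM Hepes pH 7.6, 10 mM MgCl2, 0.01% NP-40, 0.01% BSA; read 525/598 nm at 0 and 30 min.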
G9a inh = blocks human histone lysine methyltransferase G9a. AID 504332. G9a H3K9 monomethylation, AlphaScreen, 2 h. Potency, µM (series often up to 102 µM), actives largely listed as inhibitors. 350,000 tested, 8.8% active; also: nearly all actives have a fitted effect of over 75% in size
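Step 1: enzyme (final 20 nM) with compound, 15 min RT. Step 2: substrate peptide 500 nM and SAM 20 uM, 2 h RT. Step 3: anti-H3K9me1 antibody and AlphaScreen beads, 10 min, then plate read.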
A number is an active result; 0 = inactive; ? = inconclusive; - = not tested or not shown; ! = repeats disagree; [ ] = dose if it differs, or a comment. Unless noted, calls follow the shape of the dose curve; as a rule, active = well fitted curve in the direction sought with a large enough effect; inconclusive = small, poorly fitted or top-dose-only effect, or another doubt; inactive = no such curve, though single readings can be large; an effect the other way counts as inactive or inconclusive.

SMILES | VDR inhibitor | PLK1 PBD block | Mm-Cpn inhibitor | CCT chaperon mod | Sfp PPTase inh | G9a inh
Cc1ccc(NC(=O)CSc2ccc3nnc(-c4cccnc4)n3n2)cc1 | 0 | 0 | 0 | 0 | 0 | 0
Cc1cc(Br)ccc1N=C1NC(=O)CS1 | 0 | 26.7µM | 0 | 0 | 39.8µM | 20µM
COc1ccc(/C=N\NC(=O)c2ccc([N+](=O)[O-])cc2)cc1COc1c(F)c(F)cc(F)c1F | 0 | 0 | 0 | 0 | 0 | 63.1µM
CCN1CCN(S(=O)(=O)c2ccc(Cl)c(C(=O)Nc3ccccc3N3CCCC3)c2)CC1 | 0 | 0 | 0 | 0 | - | 0[0.501 µM]
Clc1ccc(-c2nn3c(-c4ccncc4)nnc3s2)c(Cl)c1 | - | - | 0 | - | 0 | 0
CC(=O)Nc1ccc(NC(=O)CSc2ccc3nnc(-c4cccnc4)n3n2)cc1 | 0 | 0 | 0 | 0 | 0 | 32µM
COc1ccc(NC(=O)C(C)n2nc(-c3ccc(C)c(C)c3)ccc2=O)cc1OC (stereo not drawn) | 0 | - | - | - | - | 0
CCOc1cccc(N(C(=O)C2COc3ccccc3O2)C(C(=O)NC2CCCCC2)c2ccc(O)cc2)c1 (stereo not drawn) | 0 | 0 | 0 | 0 | 0 | 0
Cc1cc(C)c(C#N)c(Nc2ccccc2C)n1 | 0 | 0 | 0 | 0 | 0 | -
COCC(C)NC(=O)CSc1nc2ccccc2n1CCc1ccccc1 (stereo not drawn) | 0 | 0 | 0 | 0 | 0 | 71µM
COc1ccc(C2C(C(=O)c3ccc(C)o3)=C(O)C(=O)N2Cc2cccnc2)cc1 (stereo not drawn) | 0 | 0 | 0 | 0 | 0 | 50µM
CC1=C(C(=O)OCc2ccccc2)C(c2ccc(-c3ccccc3)cc2)NC(=O)N1CCCCCC(=O)O (stereo not drawn) | 0 | ? | 0 | 0 | 0 | 35µM
COc1ccc(CCCc2n[nH]c(=S)o2)cc1 | 0 | 0 | 0 | 0 | 0 | ?
CCCC(=O)Nc1nnc(S(=O)(=O)N2CCCCCC2)s1 | 0 | 0 | 0 | 0 | 0 | 13µM
CCOc1ccccc1C1CC(=O)NC2=C1C(=O)CC(C)(C)C2 (stereo not drawn) | 0 | 27µM | 0 | 0 | 0 | 0
COc1cc(CN2CCCC(C(=O)c3ccc4c5c(cccc35)CC4)C2)cc(OC)c1O (stereo not drawn) | 0 | ? | 0 | 0 | 0 | 32µM
COc1cccc(OCc2nnc(SCC(=O)NCc3ccco3)n2CCc2ccccc2)c1 | 0 | 0 | 0 | 0 | 50.1µM | ?
COc1ccc(Cl)cc1NC(=O)CN(C)C(=O)c1ccc(N2CCCCC2)c([N+](=O)[O-])c1 | 0 | 0 | 0 | 0 | - | 7.9µM
CCn1c(-c2cccc(Br)c2)n[nH]c1=S | 0 | 0 | 0 | 0 | 0 | ?
O=C(CCCCN1CCCCC1)c1ccccc1 | 0 | 0 | - | 0 | - | -
COC(=O)NC(c1cccc(F)c1)[C@]1(C(C)=O)CCCC1=O (stereo partly drawn) | - | - | - | - | 0 | -
Cn1nccc1C(=O)Nc1sc2c(c1C#N)CCCC2 | 0 | ? | 0 | 0 | 0 | 0
O=C(Cn1c(=O)n(CCc2ccccc2)c(=O)c2c3c(sc21)CCCC3)Nc1ccc(F)c(F)c1 | 0 | - | - | - | - | 0
CN(C)CC/C=C1\c2ccccc2Sc2cc(F)c(Cl)cc21 | 0 | 0 | - | 0 | - | -
CCCN(C(=O)c1cc2ccc3cccnc3c2[nH]1)c1ccc(F)cc1 | 0 | - | - | - | - | ?
SMILES | VDR inhibitor | PLK1 PBD block | Mm-Cpn inhibitor | CCT chaperon mod | Sfp PPTase inh | G9a inh
CC(=O)[C@]1(O)Cc2c(O)c3c(c(O)c2[C@@H](O[C@H]2C[C@H](N)[C@H](O)[C@H](C)O2)C1)C(=O)c1c(O)cccc1C3=O | 0 | - | - | - | ? | 14.1µM
CC(/C=C1\SC(=S)N(NS(=O)(=O)c2ccccc2)C1=O)=C\c1ccccc1 | ? | 0 | 0 | 0 | 0 | 15.8µM
CCc1ccc(S(=O)(=O)c2nnn3c2nc(Nc2ccc(F)cc2)c2cc(Cl)ccc23)cc1 | 0 | - | - | - | - | 0
COc1ccccc1NC(=O)c1ccc(CN2C(=O)C(C)=C(c3ccc(C)c(C)c3)S2(=O)=O)cc1 | 0 | - | - | - | - | 0
Cc1ccc(Cl)c(OCCCN(C)Cc2ccccc2)c1 | 0 | 0 | 0 | 0 | 44.7µM | 1.78µM
O=C(COc1ccc(Cl)cc1)Nc1cnn(Cc2c(Cl)cccc2Cl)c1 | 89µM | 0 | 0 | 0 | 0 | 0[2.33 µM]
CC(C)OC(=O)/C(=C/c1ccco1)c1ccccc1 | 0 | 0 | 0 | 0 | 45µM | -
COc1cc(NC(=O)c2ccc3oc(=O)c(S(=O)(=O)c4ccccc4)cc3c2)cc(OC)c1 | 0 | - | - | - | - | 0
Cc1ccc2nc(-c3ccc(NC(=O)CCN4C(=O)c5ccccc5C4=O)cc3)sc2c1 | 0 | 0 | 0 | 0 | 79µM | 45µM
Cc1ccc(S(=O)(=O)NN2C(=O)/C(=C/c3ccccn3)SC2=S)cc1 | 0 | 0 | 0 | 0 | 0 | 39.8µM
COc1cccc(NS(=O)(=O)c2ccc(S(=O)(=O)N3CCCC3)cc2)c1 | 0 | 0 | 0 | 0 | - | 0[12.7 µM]
C=CCN1C(=O)S/C(=C/c2ccc(Sc3nc4ccccc4[nH]3)o2)C1=O | 0 | 0 | 0 | 0 | 0 | 2µM
COc1ccccc1C(=O)Nc1ccc2c(c1)CCCN2C(=O)c1ccccc1 | ? | 23.8µM | 0 | 0 | 0 | 0
O=C(CCCn1cnc2ccccc2c1=O)Nc1ccccc1F | 0 | 0 | 0 | 0 | 0 | 35µM
N#CCCN1CCN(S(=O)(=O)c2ccc(S(=O)(=O)N3CCCCCC3)cc2)CC1 | 0 | 0 | 0 | 0 | 0 | 0
Cc1ccc(S(=O)(=O)Nc2cc(C)c(O)c(Sc3n[nH]c(C)n3)c2)cc1 | 0 | 0 | 0 | 0 | 70.8µM | 7.08µM
COc1ccc(S(=O)(=O)N2CC=C(C(=O)Nc3ccc(NC(C)=O)cc3)CC2)cc1 | 0 | 0 | 0 | 0 | 0 | 0
O=C(CN1CCCc2ccccc21)N/N=C/c1c(O)ccc2ccccc12 | 0 | 0 | 0 | 0 | 0 | 40µM
OCc1cc(C(O)CNCCCCCCOCCCCc2ccccc2)ccc1O (stereo not drawn) | 0 | 0 | 0 | 0 | 56µM! | 35µM!
CC(=O)c1ccc(NC(=O)CNCC(c2ccccc2)N(C)C)cc1 (stereo not drawn) | ? | 19µM | 0 | 0 | 79µM | 14µM
CCN1C(=O)[C@@H]2[C@@H]3CN(S(=O)(=O)c4ccc(C)cc4)[C@@H](c4ccccc4)[C@@H]3C(=O)C[C@@H]2C1=O | - | 0 | - | 0 | - | -
CCOC(=O)c1sc(NC(=O)OC)c(C(=O)OC)c1C | 0 | 0 | 0 | 0 | 0 | 0
CCOC(=O)CC(NC(=O)CCc1c(C)nc2c(-c3ccccc3)c(C)nn2c1C)c1ccc(C)cc1 (stereo not drawn) | 0 | - | - | - | - | 0
COc1cc(/C=C2\N=C3CCCCCN3C2=O)ccc1O | 0 | 0 | 0 | 0 | 0 | ?
Cc1nc2scc(C)n2c(=O)c1S(=O)(=O)NC(C)c1ccccc1 (stereo not drawn) | ? | 18.9µM | 0 | 0 | 0 | 0
Cc1ccc(-n2c(-c3cn(C)nc3C)n[nH]c2=S)cc1 | - | - | 0 | - | 0 | ?
O=C(O)C(Cc1cn[nH]n1)=NO | 0 | 0 | 0 | -51.3 | 79.4µM | 6.31µM
O=C(Nc1cccc(F)c1)c1ccc2snnc2c1 | 0 | - | - | - | - | 0
Cc1cc(OC(=O)c2ccc(Cl)cc2Cl)c([N+](=O)[O-])c(=O)[nH]1 | 0 | 0 | 0 | 0 | 0 | 79µM
CCN(Cc1ccccc1)Cc1c(O)ccc2oc(C)c(C(=O)Nc3ccccc3C)c12 | 0 | - | - | - | - | ?
